Results filed as inconclusive are left out. Active and inactive are the calls of the source.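 The calls were made as follows, unless noted: active = compounds lowering colon cancer cell viability after pretreatment blocking the GSK3B kinase; inactive = the rest.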

The text below walks through data of PubChem BioAssay.

A short description of assay [1]: Wnt pathway potentiators raising nuclear beta-catenin – imaging, WNT3A-conditioned medium, mouse C2C12, NPC library, primary screen (AID 1117326; in the data active = nuclear beta-catenin stimulation mostly above about 4.2%, no sharp cut-off; inactive = mostly below about 10%). The following applies: stronger effect = higher value.
The nature of assay [2]: stimulators of insulin release from INS-1E, primary screen, cell-based, 5 mM glucose, NPC library (AID 1117329;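 active = compound raises insulin release from rat beta cells at 5 mM glucose, no numeric limit stated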). The settings on record: rat INS-1E insulin secretion, at 10 µM, stronger effect = higher value.
Assay [3] can be described thus: growth inhibition of GSK3B-pretreated HCT116 cells – cell-based, CellTiter-Glo, 0.2 to 20 µM (AID 1117336). The following applies: HCT116 viability after GSK3B inhibitor, at 20 µM, stronger effect = higher value. (In general: Cellular ATP, detected with luciferase, serves as a proxy for viable cell number.)
The nature of assay [4]: inhibition of endothelial tube formation, primary screen, imaging, VEGF stimulated, CD31 staining, tube area, NPC library (AID 1117340;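 active = compound that reduces growth-factor-driven endothelial tube area in a mixed cell culture, no cutoff stated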). The following applies: VEGF-stimulated ADSC/ECFC co-culture, at 10 µM, stronger effect = higher value.
Assay [5] can be described thus: GLP1 release stimulators, primary, NCI-H716, NPC library (AID 1117341;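 active = compound raises GLP1 secretion from the human gut endocrine cells, with no numeric limit stated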). The settings on record: NCI-H716 cells, at 10 µM, stronger effect = higher value.
Assay [6] can be described thus: HCT116 colon cancer cell growth inhibition, primary screen, CellTiter-Glo luminescence, NPC library (AID 1117342;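 active = compounds that lower survival of HCT116 colon cancer cells in the luminescence readout, no numeric limit stated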). The settings on record: at 20 µM (top of the series).
Assay [7] in a line: reduced SW480 viability measured with CellTiter-Glo, NPC library, primary (AID 1117343;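 active = compounds that lower viability of the colon cancer cells in the luminescence readout, with no numeric limit stated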). The settings on record: CellTiter-Glo luminescence; at 20 µM (top of the series) unless noted.
The nature of assay [8]: NPC library primary testing for decreased DLD-1 cell viability via CellTiter-Glo (AID 1117346;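 active = compounds that lower survival of DLD-1 colon cancer cells in the luminescence readout, no cutoff given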). The settings on record: DLD-1 viability, CellTiter-Glo luminescence; at 20 µM (top of the series).
The nature of assay [9]: viability loss in pontine glioma line – cell-based, SU-DIPG-XVII, MIPE5.0, CellTiter-Glo, qHTS, dose response (AID 1347060; cut-off not given, nearly all actives have AC50 up to about 26 µM). The settings on record: CellTiter-Glo ATP luminescence.
Assay [10] can be described thus: viability loss in pontine glioma line – cell-based, SU-DIPG-XIII, MIPE4.0, CellTiter-Glo, qHTS, dose response (AID 1347061; cut-off not given, nearly all actives have AC50 up to about 37 µM;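 also: cells exposed to compound for 48 hours before readout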). The settings on record: CellTiter-Glo ATP luminescence.
Assay [11] can be described thus: viability loss in pontine glioma line – cell-based, SU-DIPG-IV, MIPE4.0, CellTiter-Glo, qHTS, dose response (AID 1347063; cut-off not given, nearly all actives have AC50 up to about 30 µM;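 also: compound exposure lasted 48 hours before the viability readout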). The following applies: CellTiter-Glo ATP luminescence.
The nature of assay [12]: growth inhibition of DIPG cells – cell-based, MIPE5.0 library, qHTS (AID 1347068; cut-off not given, nearly all actives have IC50 up to about 30 µM). The settings on record: SU-DIPG-XXV viability. A general note: In qHTS, concentration-response curves come from the screen itself.
Assay [13] in a line: viability loss with induced miR-34 in A549 – imaging, A549 dox-inducible miR-34, nuclei and caspase counts, primary screen (AID 1347080;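 active = compounds whose cell count with miR-34 switched on is under 0.7 times the count with it off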). The settings on record: A549 miR-34 inducible, Hoechst nuclei count, 48 h.
The nature of assay [14]: galactose survival enhancers in mitochondrial complex I cybrids – cell-based, galactose medium, ATP luminescence, primary screen (AID 1645843;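 active = z-score of at least 1.8 in each of two replicates, scored against plate mean and spread of sample wells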;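 also: positive z means more ATP and so rescue of galactose-driven cybrid death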). The following applies: complex I mutant cybrid cells, 72 h, stronger effect = higher value.
The target of assay [15] is NAD(+) hydrolase SARM1 (Homo sapiens) (UniProt Q6SZW1). Nature of the assay: blocking NAD cleavage by SARM1 SAM-TIR – cell lysate, NAD-Glo luminescence (AID 1508614;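 active = compound whose remaining NAD level is above about 45 nM, limit read from the data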;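 also: higher remaining NAD means stronger inhibition of SARM1 NADase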). The following applies: SAM-TIR HEK293T lysate NADase, at 1 µM, stronger effect = higher value.
Assay [16] concerns Aerobactin synthetase IucA (Klebsiella pneumoniae). Briefly: inhibition of K. pneumoniae IucA enzyme – biochemical, Tocris library, absorbance (AID 1345561; call rule not given here;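 also: 100% = enzyme without compound and 0% = no enzyme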). The following applies: purified IucA enzyme assay, absorbance (OD) read-out; stronger effect = lower value;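 tested at 8 µM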.
The nature of assay [17]: MELAS cybrid and Rieske KO viability enhancers – cell-based, MELAS cybrids, Rieske KO mouse fibroblasts, CellTiter-Glo, primary screen (AID 1508586;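 active = mean z-score across replicates of 1.96 or higher in either the MELAS or the Rieske mutant cell line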;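 also: z relative to plate mean and SD of compound and empty wells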). The settings on record: low glucose.
Where [18] appears, read: stronger effect = lower value, cell number ratio, induced over uninduced.
Where [19] appears, read: measured here: relative caspase fold change +Dox/-Dox.
The mark [20] stands for this setting: measured here: total cells with miR-34 induction, stronger effect = lower value.
[21] abbreviates: measured here: total cells without miR-34 induction.

Sequence of NAD(+) hydrolase SARM1 (Homo sapiens) (Q6SZW1 whole entry, looked up): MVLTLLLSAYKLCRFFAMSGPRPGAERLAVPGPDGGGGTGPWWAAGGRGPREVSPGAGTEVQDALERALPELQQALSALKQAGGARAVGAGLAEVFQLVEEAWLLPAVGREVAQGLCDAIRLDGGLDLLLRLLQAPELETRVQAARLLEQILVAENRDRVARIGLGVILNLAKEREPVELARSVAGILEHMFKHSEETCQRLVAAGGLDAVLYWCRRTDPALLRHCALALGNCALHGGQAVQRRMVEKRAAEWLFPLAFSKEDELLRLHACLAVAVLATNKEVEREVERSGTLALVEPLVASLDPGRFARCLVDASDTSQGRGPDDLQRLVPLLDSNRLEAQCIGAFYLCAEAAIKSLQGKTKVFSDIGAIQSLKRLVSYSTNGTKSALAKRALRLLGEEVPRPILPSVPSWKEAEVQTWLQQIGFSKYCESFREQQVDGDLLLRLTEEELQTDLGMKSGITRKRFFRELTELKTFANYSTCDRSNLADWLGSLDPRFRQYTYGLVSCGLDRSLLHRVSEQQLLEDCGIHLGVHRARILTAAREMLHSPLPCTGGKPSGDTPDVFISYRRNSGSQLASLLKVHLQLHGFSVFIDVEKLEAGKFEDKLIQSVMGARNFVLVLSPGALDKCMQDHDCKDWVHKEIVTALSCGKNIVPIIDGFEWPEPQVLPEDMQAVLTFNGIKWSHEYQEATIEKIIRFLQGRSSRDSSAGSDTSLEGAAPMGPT

As to `Cc1[nH]c(=O)c(C#N)cc1-c1ccc2nccn2c1`, the nuclear beta-catenin stimulation is -1.8% (inactive) in assay [1] (at 10 µM) and -0.5% in assay [1] (stimulation, at 2 µM). Moreover, the insulin secretion stimulation in assay [2] is 3% (inactive). Besides, the viability decrease in assay [3] is -9.8% (inactive). In addition, the tube area decrease in assay [4] is -3.8% (inactive). Also, the GLP1 secretion stimulation in assay [5] is -0.6% (inactive). In addition, the inhibition of viability in assay [6] is -1.6% (inactive). Moreover, the viability decrease (inhibition) in [7] was 0.1% (inactive); in assay [8], -7.8% (inactive). In addition, the call in assay [9], in assay [10], in assay [11] and in [12] was inactive. For the same molecule, the figures for the fold change in assay [13] (setting [18]) and in assay [13] (setting [19]) were 0.996 (inactive) and 0.805, respectively. In addition, the results for the cell count in assay [13] (setting [20]) and in assay [13] (setting [21]) were 9250 and 9290, respectively. The z-score in [14] was 0.905 (inactive).
In the case of `Nc1ccn(C2CO[C@H](CO)O2)c(=O)n1` (some centres undefined), the nuclear beta-catenin stimulation was 1.3% (inactive) in [1] (at 10 µM) and 0.3% in [1] (stimulation, at 2 µM). Further, the insulin secretion stimulation in assay [2] was 2% (inactive). In addition, the viability decrease in assay [3] was -8.3% (inactive). The tube area decrease in assay [4] was 7.2% (inactive). In addition, the GLP1 secretion stimulation in [5] is 0.5% (inactive). Also, in assay [6], the inhibition of viability is 4.2% (inactive). Moreover, the results for the viability decrease (inhibition) in [7] and in [8] were -18.8% (inactive) and 3.7% (inactive), respectively. For the same molecule, the call in [9], in assay [10], in [11] and in assay [12] was inactive.
With `CCCCCOC(=O)Nc1nc(=O)n([C@@H]2O[C@H](C)[C@@H](O)[C@H]2O)cc1F`, the nuclear beta-catenin stimulation in assay [1] (at 10 µM) was 0.5% (inactive); in [1] (stimulation, at 2 µM), -1.4%. The insulin secretion stimulation in assay [2] was -0.1% (inactive). In addition, the viability decrease in assay [3] is -9.5% (inactive). Moreover, the tube area decrease in [4] was 5.3% (inactive). The GLP1 secretion stimulation in [5] was -0.5% (inactive). Besides, the inhibition of viability in assay [6] was 0.7% (inactive). The viability decrease (inhibition) was -2% (inactive) in assay [7] and -8.6% (inactive) in [8]. Besides, the call in [9], in [10], in assay [11] and in [12] was inactive. For the same molecule, in assay [15], the remaining NAD is 10 nM (inactive).
Take `O=c1[nH]c2cc(C(F)(F)F)c(N3CCOCC3)cc2n(CP(=O)(O)O)c1=O`: the nuclear beta-catenin stimulation in assay [1] (at 10 µM) was 1.2% (inactive); in assay [1] (stimulation, at 2 µM) it was -0.5%. Besides, the insulin secretion stimulation in assay [2] is 0.85% (inactive). Moreover, the viability decrease in [3] was 17.9% (inactive). The tube area decrease in [4] was -10.1% (inactive). In addition, the GLP1 secretion stimulation in assay [5] is 1% (inactive). For the same molecule, the inhibition of viability in [6] is 6.1% (inactive). For the same molecule, the viability decrease (inhibition) is -13.4% (inactive) in [7] and 1.2% (inactive) in [8]. Also, the remaining activity in assay [16] was 126% (inactive). Besides, the fold change is 0.942 (inactive) in assay [13] (setting [18]) and 1.52 in [13] (setting [19]). In addition, the cell count in assay [13] (setting [20]) stood at 9280; in [13] (setting [21]), 9850. Moreover, the z-score in [14] was 0.07 (inactive).
Regarding `CCC(C)(Oc1ccc(C2(c3ccc(OC(C)(CC)C(=O)O)cc3)CCCCC2)cc1)C(=O)O` (centres undefined), the nuclear beta-catenin stimulation in [1] (at 10 µM) was -1.5% (inactive); in assay [1] (stimulation, at 2 µM) it was -1.3%. Further, the insulin secretion stimulation in [2] was 1.2% (inactive). For the same molecule, the viability decrease in assay [3] was -30.5% (inactive). In assay [4], the tube area decrease is 0.6% (inactive). Besides, the GLP1 secretion stimulation in assay [5] was 4.1% (inactive). Also, the inhibition of viability in assay [6] was -3.43% (inactive). Also, the viability decrease (inhibition) is 15.4% (inactive) in [7] and -14.6% (inactive) in assay [8]. Besides, the call in assay [9], in assay [10], in assay [11] and in assay [12] was inactive. The fold change in [13] (setting [18]) is 0.893 (inactive); in assay [13] (setting [19]), 0.926. Moreover, the cell count in [13] (setting [20]) is 9130; in assay [13] (setting [21]), 10200. Further, the z-score in [17] (MELAS cybrid survival, CellTiter-Glo 48 h, stronger effect = higher value) is -0.322 (inactive); in assay [17] (Rieske KO mouse fibroblast survival, CellTiter-Glo 72 h), 0.575.

For orientation: remaining activity means the signal under treatment as a percentage of the control signal.
